Assay results reported in the supplement of paper PMC11732987, “Enantioselective OTUD7B fragment discovery through chemoproteomics screening and high-throughput optimisation” (Communications Chemistry, 2025).

Key:
Experiment in all cases: log2 ratio of Biotin-Ahx-Ub-VS probe labelling (fragment/DMSO); higher = less target engagement (more negative = stronger competition), active = hit call of the paper (q ≤ 0.05, log2 ratio ≤ -1)
Conditions in all cases: compound concentration: 200 uM; treatment time: 3 h
[1] = target: USP34 (UniProt Q70CQ2)
USP34, sequence (Q70CQ2 whole entry, the tested form may be a part): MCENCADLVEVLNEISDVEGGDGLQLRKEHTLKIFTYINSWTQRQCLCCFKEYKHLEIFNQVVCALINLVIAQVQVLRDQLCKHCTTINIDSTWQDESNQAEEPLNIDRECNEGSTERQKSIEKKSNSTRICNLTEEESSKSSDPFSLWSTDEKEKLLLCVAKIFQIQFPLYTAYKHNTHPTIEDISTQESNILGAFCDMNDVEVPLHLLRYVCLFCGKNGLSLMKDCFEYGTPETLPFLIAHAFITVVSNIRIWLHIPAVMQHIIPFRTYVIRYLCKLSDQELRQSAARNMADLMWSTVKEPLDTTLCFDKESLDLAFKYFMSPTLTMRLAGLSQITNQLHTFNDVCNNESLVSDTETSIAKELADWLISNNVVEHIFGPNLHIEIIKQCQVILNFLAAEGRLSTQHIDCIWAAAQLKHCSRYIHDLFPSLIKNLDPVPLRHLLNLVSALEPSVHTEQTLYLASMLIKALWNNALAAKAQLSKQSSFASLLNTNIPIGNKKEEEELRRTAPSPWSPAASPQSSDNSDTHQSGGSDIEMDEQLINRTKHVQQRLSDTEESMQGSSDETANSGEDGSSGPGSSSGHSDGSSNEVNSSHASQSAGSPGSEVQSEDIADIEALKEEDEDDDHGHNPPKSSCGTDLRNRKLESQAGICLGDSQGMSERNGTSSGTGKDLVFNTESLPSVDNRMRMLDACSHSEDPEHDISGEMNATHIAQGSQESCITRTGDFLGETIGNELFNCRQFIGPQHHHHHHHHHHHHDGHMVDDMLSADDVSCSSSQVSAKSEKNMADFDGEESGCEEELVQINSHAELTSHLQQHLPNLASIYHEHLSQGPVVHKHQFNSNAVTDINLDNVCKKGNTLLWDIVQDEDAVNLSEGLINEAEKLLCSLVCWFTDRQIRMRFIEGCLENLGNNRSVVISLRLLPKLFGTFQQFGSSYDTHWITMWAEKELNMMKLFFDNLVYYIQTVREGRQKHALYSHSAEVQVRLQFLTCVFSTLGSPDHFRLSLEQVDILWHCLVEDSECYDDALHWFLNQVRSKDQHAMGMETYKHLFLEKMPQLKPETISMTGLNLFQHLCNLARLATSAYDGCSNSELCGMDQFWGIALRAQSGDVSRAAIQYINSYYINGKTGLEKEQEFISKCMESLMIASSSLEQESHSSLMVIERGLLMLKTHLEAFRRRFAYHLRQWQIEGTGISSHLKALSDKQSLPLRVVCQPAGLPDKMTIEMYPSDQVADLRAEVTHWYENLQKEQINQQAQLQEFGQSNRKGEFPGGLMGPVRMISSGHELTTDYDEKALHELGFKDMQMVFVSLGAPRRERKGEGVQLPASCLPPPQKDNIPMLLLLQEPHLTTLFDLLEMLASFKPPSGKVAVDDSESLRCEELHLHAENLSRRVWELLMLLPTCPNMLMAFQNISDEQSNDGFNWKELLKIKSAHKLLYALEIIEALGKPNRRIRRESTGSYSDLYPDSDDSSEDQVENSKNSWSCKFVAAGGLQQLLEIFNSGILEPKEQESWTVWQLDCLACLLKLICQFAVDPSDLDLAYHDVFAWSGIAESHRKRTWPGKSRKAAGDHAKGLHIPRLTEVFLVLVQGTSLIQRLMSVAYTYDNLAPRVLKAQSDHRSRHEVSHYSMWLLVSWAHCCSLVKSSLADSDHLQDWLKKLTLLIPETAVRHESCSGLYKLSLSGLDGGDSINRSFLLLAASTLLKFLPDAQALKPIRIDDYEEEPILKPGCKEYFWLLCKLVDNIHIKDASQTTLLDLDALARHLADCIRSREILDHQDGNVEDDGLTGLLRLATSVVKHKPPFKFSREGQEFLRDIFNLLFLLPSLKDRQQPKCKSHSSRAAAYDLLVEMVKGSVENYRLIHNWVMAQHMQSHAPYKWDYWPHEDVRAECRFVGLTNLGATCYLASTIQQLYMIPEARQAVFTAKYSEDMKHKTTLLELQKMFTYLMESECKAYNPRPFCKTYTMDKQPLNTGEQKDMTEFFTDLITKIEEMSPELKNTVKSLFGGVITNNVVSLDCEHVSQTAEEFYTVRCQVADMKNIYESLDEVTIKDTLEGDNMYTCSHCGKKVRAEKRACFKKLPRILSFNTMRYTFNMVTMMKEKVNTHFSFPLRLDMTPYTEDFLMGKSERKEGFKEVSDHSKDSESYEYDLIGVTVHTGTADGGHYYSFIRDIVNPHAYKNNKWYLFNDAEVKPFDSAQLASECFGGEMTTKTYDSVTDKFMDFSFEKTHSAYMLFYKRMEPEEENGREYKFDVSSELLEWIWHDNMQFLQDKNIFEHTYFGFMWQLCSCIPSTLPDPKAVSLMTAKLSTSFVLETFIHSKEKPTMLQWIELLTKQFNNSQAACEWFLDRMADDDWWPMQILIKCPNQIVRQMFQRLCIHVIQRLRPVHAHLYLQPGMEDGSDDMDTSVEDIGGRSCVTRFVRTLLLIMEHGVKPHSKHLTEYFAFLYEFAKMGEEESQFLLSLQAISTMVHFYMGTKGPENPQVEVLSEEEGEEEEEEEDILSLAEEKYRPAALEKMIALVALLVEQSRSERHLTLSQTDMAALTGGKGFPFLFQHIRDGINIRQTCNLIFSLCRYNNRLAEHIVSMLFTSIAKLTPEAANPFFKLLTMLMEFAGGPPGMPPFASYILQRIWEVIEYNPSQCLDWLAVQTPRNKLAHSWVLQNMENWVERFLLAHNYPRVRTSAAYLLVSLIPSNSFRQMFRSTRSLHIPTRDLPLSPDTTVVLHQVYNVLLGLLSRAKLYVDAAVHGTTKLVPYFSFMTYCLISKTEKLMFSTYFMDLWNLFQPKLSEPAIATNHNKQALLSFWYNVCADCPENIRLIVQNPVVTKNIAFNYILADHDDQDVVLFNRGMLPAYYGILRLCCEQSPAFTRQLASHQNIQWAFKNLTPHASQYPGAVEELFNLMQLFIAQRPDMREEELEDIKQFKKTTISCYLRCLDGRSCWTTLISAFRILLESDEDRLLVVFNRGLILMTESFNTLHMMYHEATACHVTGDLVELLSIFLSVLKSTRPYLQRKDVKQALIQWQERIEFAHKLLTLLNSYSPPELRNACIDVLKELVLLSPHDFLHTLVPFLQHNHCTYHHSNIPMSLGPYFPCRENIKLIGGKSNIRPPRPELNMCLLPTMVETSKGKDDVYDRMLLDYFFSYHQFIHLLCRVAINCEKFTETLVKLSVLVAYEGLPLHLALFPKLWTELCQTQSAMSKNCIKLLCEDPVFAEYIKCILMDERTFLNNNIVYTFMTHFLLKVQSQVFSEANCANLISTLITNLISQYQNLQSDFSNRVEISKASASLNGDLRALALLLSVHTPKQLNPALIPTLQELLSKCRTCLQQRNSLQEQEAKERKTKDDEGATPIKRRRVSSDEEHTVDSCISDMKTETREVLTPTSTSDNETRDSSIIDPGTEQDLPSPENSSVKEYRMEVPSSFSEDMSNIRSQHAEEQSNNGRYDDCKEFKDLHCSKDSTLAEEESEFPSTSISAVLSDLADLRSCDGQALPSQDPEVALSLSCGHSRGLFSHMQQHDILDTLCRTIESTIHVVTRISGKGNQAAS
How it was run: (§1)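 Each value is an average log2 ratio of fragment to vehicle, tested by unpaired t-test. The underlying Spectronaut label-free quantities were global-median-normalised, and only proteins with ≥2 unique peptides were included. Triplicate HEK293T lysate samples (495 µg) were exposed to fragment at 200 µM or vehicle for 3 h, then to Biotin-Ahx-Ub-VS at 0.5 µM final for 1 h, before NeutrAvidin enrichment of labelled DUBs, LysC and trypsin digestion, and diaPASEF LC-MS/MS.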

[2] = target: T1, USP36 (UniProt Q9P275)
T1 sequence (whole entry): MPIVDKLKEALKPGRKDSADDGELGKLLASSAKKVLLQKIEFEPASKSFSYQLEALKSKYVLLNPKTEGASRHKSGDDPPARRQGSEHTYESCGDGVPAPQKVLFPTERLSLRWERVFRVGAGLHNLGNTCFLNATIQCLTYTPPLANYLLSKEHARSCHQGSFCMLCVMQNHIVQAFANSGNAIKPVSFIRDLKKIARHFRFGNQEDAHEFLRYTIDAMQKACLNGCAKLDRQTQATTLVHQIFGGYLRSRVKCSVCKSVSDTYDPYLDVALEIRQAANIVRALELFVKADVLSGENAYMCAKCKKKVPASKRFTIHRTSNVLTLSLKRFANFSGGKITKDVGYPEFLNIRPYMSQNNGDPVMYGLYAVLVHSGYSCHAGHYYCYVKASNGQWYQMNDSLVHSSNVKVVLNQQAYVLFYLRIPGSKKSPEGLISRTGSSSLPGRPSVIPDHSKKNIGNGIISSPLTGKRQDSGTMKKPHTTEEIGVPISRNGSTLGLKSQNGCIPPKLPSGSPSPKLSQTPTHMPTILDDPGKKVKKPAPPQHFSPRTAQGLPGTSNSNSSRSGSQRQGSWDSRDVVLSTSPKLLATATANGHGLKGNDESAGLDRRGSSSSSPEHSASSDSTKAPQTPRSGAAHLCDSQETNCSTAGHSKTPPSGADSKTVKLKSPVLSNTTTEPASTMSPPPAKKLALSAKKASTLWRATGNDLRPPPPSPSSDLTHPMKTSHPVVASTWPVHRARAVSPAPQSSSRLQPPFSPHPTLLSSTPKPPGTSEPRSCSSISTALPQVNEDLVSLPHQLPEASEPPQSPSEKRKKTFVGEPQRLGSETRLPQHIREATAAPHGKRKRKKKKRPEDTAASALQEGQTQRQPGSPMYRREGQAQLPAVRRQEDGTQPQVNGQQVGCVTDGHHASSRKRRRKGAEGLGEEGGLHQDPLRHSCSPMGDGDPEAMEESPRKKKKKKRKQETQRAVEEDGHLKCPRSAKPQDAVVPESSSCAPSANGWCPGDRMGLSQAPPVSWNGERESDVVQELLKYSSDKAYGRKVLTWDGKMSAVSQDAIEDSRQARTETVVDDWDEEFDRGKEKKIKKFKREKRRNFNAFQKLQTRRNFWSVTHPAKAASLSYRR
How it was run: as §1

[3] = target: T2, USP38 (UniProt Q8NB14)
T2 sequence (whole entry): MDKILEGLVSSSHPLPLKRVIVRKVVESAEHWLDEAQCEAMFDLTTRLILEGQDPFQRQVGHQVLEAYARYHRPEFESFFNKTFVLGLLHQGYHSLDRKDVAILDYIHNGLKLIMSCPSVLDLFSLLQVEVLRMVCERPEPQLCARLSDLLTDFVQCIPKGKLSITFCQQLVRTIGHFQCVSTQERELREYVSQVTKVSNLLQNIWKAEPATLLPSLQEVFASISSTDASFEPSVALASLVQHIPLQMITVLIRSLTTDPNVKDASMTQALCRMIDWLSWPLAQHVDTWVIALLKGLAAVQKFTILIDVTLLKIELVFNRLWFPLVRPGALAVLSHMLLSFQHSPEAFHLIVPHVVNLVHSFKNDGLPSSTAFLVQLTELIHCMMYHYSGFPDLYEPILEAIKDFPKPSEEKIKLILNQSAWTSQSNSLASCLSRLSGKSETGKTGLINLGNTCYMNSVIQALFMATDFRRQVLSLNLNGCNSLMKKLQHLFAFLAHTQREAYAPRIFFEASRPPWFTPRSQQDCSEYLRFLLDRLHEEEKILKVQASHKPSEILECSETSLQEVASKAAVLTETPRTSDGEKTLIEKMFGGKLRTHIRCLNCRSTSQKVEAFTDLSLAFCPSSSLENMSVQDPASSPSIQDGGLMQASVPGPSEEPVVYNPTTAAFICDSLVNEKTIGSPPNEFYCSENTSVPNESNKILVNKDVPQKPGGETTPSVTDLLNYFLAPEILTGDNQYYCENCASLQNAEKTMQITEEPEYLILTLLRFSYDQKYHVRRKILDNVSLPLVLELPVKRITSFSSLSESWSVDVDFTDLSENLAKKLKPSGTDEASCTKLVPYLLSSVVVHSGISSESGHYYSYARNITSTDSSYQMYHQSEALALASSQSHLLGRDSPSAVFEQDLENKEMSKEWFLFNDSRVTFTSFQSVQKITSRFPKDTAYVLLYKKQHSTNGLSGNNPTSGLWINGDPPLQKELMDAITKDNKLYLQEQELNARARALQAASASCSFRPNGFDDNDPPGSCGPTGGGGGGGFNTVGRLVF
How it was run: as §1

[4] = target: T3, USP39 (UniProt Q53GS9)
T3 sequence (whole entry): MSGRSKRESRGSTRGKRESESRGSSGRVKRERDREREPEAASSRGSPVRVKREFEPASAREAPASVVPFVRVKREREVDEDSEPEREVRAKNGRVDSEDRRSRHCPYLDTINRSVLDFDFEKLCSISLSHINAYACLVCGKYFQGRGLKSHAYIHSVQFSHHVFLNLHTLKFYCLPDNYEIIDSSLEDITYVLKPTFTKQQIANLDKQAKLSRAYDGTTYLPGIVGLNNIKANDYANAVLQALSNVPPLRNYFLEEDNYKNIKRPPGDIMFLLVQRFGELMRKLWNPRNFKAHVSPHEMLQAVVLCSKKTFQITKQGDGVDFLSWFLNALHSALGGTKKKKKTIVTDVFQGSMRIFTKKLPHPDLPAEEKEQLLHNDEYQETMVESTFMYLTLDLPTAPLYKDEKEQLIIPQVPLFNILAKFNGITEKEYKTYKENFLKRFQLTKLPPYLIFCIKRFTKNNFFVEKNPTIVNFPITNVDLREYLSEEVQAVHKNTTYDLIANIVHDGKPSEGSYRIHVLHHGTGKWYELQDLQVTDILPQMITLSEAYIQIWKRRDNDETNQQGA
How it was run: as §1

[5] = target: T4, USP4 (UniProt Q13107)
T4 sequence (whole entry): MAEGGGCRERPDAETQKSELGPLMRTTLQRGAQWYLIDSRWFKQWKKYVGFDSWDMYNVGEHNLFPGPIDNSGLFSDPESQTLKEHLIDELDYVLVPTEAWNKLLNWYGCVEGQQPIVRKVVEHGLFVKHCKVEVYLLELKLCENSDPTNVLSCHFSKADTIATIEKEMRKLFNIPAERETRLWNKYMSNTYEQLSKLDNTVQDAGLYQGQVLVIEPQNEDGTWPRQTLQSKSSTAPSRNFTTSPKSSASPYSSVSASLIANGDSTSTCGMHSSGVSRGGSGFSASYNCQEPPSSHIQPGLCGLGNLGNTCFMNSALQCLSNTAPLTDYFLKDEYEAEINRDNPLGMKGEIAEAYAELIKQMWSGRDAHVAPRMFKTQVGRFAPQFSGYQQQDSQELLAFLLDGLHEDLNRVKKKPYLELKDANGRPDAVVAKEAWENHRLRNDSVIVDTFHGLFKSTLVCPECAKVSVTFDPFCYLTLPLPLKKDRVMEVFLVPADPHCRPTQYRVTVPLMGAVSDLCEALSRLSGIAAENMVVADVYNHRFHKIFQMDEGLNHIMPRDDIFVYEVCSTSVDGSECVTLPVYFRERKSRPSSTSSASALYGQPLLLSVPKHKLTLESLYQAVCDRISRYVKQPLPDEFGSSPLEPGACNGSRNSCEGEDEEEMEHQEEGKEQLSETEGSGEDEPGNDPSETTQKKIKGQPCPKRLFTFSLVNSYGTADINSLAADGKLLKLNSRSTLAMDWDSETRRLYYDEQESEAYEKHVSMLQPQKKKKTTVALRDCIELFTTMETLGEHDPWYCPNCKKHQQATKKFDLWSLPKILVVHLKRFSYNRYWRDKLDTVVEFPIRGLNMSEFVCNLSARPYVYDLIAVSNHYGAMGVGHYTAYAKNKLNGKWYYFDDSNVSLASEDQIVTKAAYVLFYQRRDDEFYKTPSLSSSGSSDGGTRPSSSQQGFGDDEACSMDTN
How it was run: as §1

Measured: log2 ratio of Biotin-Ahx-Ub-VS probe labelling

CCCn1nccc1NC(=O)CCl
inactive: [1] -0.0454 | [2] -0.015 | [3] -0.241 | [4] -0.211 | [5] -0.159
